Nuclei count, normalised and p53-positive nuclei, normalised data for eight compounds are collected here from PubChem BioAssay AID1508601 (ICCB-Longwood Screening Facility, Harvard Medical School, 2020).

The nature of assay [1]: p53 stabilisation in HPV-positive human cells, imaging, p53-positive nuclei imaging, 24 h, 48 h (AID 1508601). To be noted: 24/48 h.
Assay [2] concerns the target Cellular tumor antigen p53 (Homo sapiens) (UniProt P04637). The description is as above. To be noted: 24/48 h, stronger effect = higher value.
The mark [3] stands for this setting: measured here: cell number at 24 h, concentration not given here.
[4] abbreviates: measured here: cell number at 48 h, concentration not given here.
Setting [5] is: measured here: p53 positive nuclei at 24 h, concentration not given here.
[6] abbreviates: measured here: cell number at 24 h, Library stock concentration: 80 uM.
Setting [7] is: measured here: cell number at 24 h, Library stock concentration: 400 uM.
The mark [8] stands for this setting: measured here: cell number at 24 h, Library stock concentration: 2 mM.
Where [9] appears, read: measured here: cell number at 24 h, Library stock concentration: 3.33 mM.
Setting [10] is: measured here: cell number at 24 h, Library stock concentration: 10 mM.
The mark [11] stands for this setting: measured here: cell number at 48 h, Library stock concentration: 80 uM.
Setting [12] is: measured here: cell number at 48 h, Library stock concentration: 400 uM.
Where [13] appears, read: measured here: cell number at 48 h, Library stock concentration: 2 mM.
The mark [14] stands for this setting: measured here: cell number at 48 h, Library stock concentration: 3.33 mM.
Where [15] appears, read: measured here: cell number at 48 h, Library stock concentration: 10 mM.
The mark [16] stands for this setting: Library stock concentration: 80 uM.
The mark [17] stands for this setting: Library stock concentration: 400 uM.
Where [18] appears, read: Library stock concentration: 2 mM.
[19] abbreviates: Library stock concentration: 3.33 mM.
Where [20] appears, read: Library stock concentration: 10 mM.
[21] abbreviates: measured here: p53 positive nuclei at 24 h, Library stock concentration: 80 uM.
Where [22] appears, read: measured here: p53 positive nuclei at 24 h, Library stock concentration: 400 uM.
Where [23] appears, read: measured here: p53 positive nuclei at 24 h, Library stock concentration: 2 mM.
Setting [24] is: measured here: p53 positive nuclei at 24 h, Library stock concentration: 3.33 mM.
Where [25] appears, read: measured here: p53 positive nuclei at 24 h, Library stock concentration: 10 mM.

The campaign covered roughly 5,700 compounds. About 85 (1%) were called active. No stated cut-off is given here; in the data, active means p53-positive nuclei above about 36% (passing the limit was not always enough); inactive means the rest. For the sample, actives were picked, then their nearest neighbours and some compounds at random.

Sequence of Cellular tumor antigen p53 (Homo sapiens) (P04637 whole entry, looked up): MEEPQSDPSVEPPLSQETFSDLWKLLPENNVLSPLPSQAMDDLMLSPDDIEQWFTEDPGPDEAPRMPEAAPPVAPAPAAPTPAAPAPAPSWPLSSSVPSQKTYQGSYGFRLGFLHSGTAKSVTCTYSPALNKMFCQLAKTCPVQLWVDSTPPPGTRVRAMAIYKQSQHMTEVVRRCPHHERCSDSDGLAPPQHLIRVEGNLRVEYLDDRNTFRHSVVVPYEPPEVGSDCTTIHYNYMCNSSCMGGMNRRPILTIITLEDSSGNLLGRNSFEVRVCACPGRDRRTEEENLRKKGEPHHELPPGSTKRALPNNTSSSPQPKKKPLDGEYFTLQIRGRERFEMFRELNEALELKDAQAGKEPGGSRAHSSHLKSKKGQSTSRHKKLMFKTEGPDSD

Take `CCCCCCCCCCCCCCCCCCCC(=O)NCCO`: the nuclei count, normalised in assay [1] (setting [3]) was found to be 110%; in assay [1] (setting [4]), 108%. For the same compound, the results for the p53-positive nuclei, normalised in assay [2] (concentration not given here) and in assay [2] (setting [5]) were -0.151% (inactive) and -0.0865%, respectively.
Consider `CCCCc1nc2cc(C=CC(=O)NO)ccc2n1CCN(CC)CC`, for which the nuclei count, normalised came out at 95.3% in assay [1] (setting [6]); 95.2% in assay [1] (setting [7]); 78.6% in assay [1] (setting [8]); 52.6% in assay [1] (setting [9]); 51% in assay [1] (setting [10]); 90.2% in assay [1] (setting [11]). The nuclei count, normalised in assay [1] (setting [12]) worked out at 86.3%; in assay [1] (setting [13]) it was 62.7%; in assay [1] (setting [14]) it was 28.6%; in assay [1] (setting [15]), 28.2%. Further, the p53-positive nuclei, normalised in assay [2] (setting [16]) was 1.67% (inactive); in assay [2] (setting [17]) it was 3.58% (inactive); in assay [2] (setting [18]) it was 17.7% (inactive); in assay [2] (setting [19]), 87.1% (active); in assay [2] (setting [20]), 84.9% (active); in assay [2] (setting [21]) it was 5.63%. The p53-positive nuclei, normalised in assay [2] (setting [22]) stood at 7.57%; in assay [2] (setting [23]), 33.7%; in assay [2] (setting [24]), 71.3%; in assay [2] (setting [25]), 79.8%.
Take `CCCCCc1ccc(C=CC(=O)Nc2ccccc2C(=O)O)cc1`: the nuclei count, normalised in assay [1] (measured here: cell number at 24 h, Library stock concentration: 46 uM) was 113%; in assay [1] (measured here: cell number at 24 h, Library stock concentration: 278 uM) it was 109%; in assay [1] (measured here: cell number at 24 h, Library stock concentration: 1.67 mM), 111%; in assay [1] (setting [10]), 109%; in assay [1] (measured here: cell number at 48 h, Library stock concentration: 46 uM) it was 113%; in assay [1] (measured here: cell number at 48 h, Library stock concentration: 278 uM), 110%. In addition, the nuclei count, normalised in assay [1] (measured here: cell number at 48 h, Library stock concentration: 1.67 mM) came out at 110%; in assay [1] (setting [15]), 106%. The p53-positive nuclei, normalised was -0.18% (inactive) in assay [2] (Library stock concentration: 46 uM); -0.17% (inactive) in assay [2] (Library stock concentration: 278 uM); -0.244% (inactive) in assay [2] (Library stock concentration: 1.67 mM); -0.204% (inactive) in assay [2] (setting [20]); -0.087% in assay [2] (measured here: p53 positive nuclei at 24 h, Library stock concentration: 46 uM); -0.151% in assay [2] (measured here: p53 positive nuclei at 24 h, Library stock concentration: 278 uM). In addition, the p53-positive nuclei, normalised was -0.151% in assay [2] (measured here: p53 positive nuclei at 24 h, Library stock concentration: 1.67 mM) and -0.0182% in assay [2] (setting [25]).
For `COc1ccc(CNCC2COCCO2)cc1OC` (stereo not drawn), the nuclei count, normalised in assay [1] (setting [3]) was 101%; in assay [1] (setting [4]), 103%. The p53-positive nuclei, normalised in assay [2] (concentration not given here) is 0.0897% (inactive); in assay [2] (setting [5]), 0.164%.
For `O=C(NOCC(O)CO)c1ccc(F)c(F)c1Nc1ccc(I)cc1F` (stereo not drawn), the nuclei count, normalised was 110% in assay [1] (setting [6]); 101% in assay [1] (setting [7]); 91.9% in assay [1] (setting [8]); 96.8% in assay [1] (setting [9]); 99.9% in assay [1] (setting [10]); 106% in assay [1] (setting [11]). Moreover, the nuclei count, normalised in assay [1] (setting [12]) came to 104%; in assay [1] (setting [13]), 95.8%; in assay [1] (setting [14]), 97.9%; in assay [1] (setting [15]), 95.8%. Besides, the p53-positive nuclei, normalised in assay [2] (setting [16]) was -0.174% (inactive); in assay [2] (setting [17]), -0.189% (inactive); in assay [2] (setting [18]), 0.0424% (inactive); in assay [2] (setting [19]), -0.685% (inactive); in assay [2] (setting [20]) it was 0.268% (inactive); in assay [2] (setting [21]), 0.00674%. For the same compound, the p53-positive nuclei, normalised is 0.0842% in assay [2] (setting [22]), -0.07% in assay [2] (setting [23]), -0.375% in assay [2] (setting [24]) and 0.0144% in assay [2] (setting [25]).
For the compound `O=Nc1c(O)[nH]c2c(Cl)c(Cl)ccc12`, the nuclei count, normalised in assay [1] (setting [6]) amounted to 111%; in assay [1] (setting [7]), 99.5%; in assay [1] (setting [8]), 83.2%; in assay [1] (setting [10]) it was 73.5%; in assay [1] (setting [11]) it was 109%; in assay [1] (setting [12]), 99%. In addition, the nuclei count, normalised in assay [1] (setting [13]) was determined as 54.9%; in assay [1] (setting [15]), 33.7%. Further, the p53-positive nuclei, normalised is 0.16% (inactive) in assay [2] (setting [16]); -0.101% (inactive) in assay [2] (setting [17]); 48.3% (inactive) in assay [2] (setting [18]); 84.3% (active) in assay [2] (setting [20]); 0.217% in assay [2] (setting [21]); 0.0912% in assay [2] (setting [22]). In addition, the p53-positive nuclei, normalised came to 2.93% in assay [2] (setting [23]) and 8.66% in assay [2] (setting [25]).
In the case of `CC(C)C(=O)Oc1ccc(CO)cc1C(CCN(C(C)C)C(C)C)c1ccccc1` (stereo not drawn), the nuclei count, normalised is 113% in assay [1] (setting [9]) and 108% in assay [1] (setting [14]). In addition, the p53-positive nuclei, normalised was -0.0601% (inactive) in assay [2] (setting [19]) and -0.451% in assay [2] (setting [24]).
As to `CCCCC[C@H](O)/C=C/[C@@H]1[C@H](CCCCCCC(=O)O)[C@H](O)C[C@H]1O`, the figures for the nuclei count, normalised in assay [1] (setting [3]) and in assay [1] (setting [4]) were 103% and 107%, respectively. Further, the p53-positive nuclei, normalised in assay [2] (concentration not given here) was -0.142% (inactive); in assay [2] (setting [5]), -0.0664%.
